Assay results: PubChem BioAssay (EPA / NIEHS)
Active and inactive are the calls of the source. The calls were made as follows: active = hit-call score of the fitted dose curve at least 0.9, where 1 is the maximum; inactive = score below 0.9.

What was measured:
[1] = target: CCAAT/enhancer-binding protein beta (Homo sapiens) (UniProt P17676); experiment: ATG_C_EBP_CIS: Attagene CIS-FACTORIAL HepG2 Assay for human CCAAT/Enhancer Binding Protein (C/EBP) beta (AID 2282927); details: HepG2 Attagene cis-factorial transcription factor reporter; actives raise or lower the signal
CCAAT/enhancer-binding protein beta (Homo sapiens), sequence (P17676 whole entry, looked up): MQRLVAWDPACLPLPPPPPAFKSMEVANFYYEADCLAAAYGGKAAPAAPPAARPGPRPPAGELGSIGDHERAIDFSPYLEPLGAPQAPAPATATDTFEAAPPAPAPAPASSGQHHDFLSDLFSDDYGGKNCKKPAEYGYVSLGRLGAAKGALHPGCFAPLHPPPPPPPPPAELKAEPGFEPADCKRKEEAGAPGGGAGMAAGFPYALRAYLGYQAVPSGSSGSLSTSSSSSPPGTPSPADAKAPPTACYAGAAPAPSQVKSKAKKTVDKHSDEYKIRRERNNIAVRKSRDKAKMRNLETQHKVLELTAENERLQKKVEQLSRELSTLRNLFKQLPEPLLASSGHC
Procedure, shortened: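 HepG2 transiently transfected with multiplexed reporter units under cis-regulatory promoters reporting endogenous C/EBPb activity. After 24 h exposure, reporter mRNA assayed by RT-PCR, fluorescent labelling, HpaI digestion and capillary electrophoresis; bidirectional fitting versus DMSO.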

[2] = ATG_CMV_CIS: Attagene CIS-FACTORIAL HepG2 Assay for human CMV (Internal Marker) (AID 2282928); details: HepG2 CMV promoter reporter, transcription factor profiling; actives raise or lower the signal;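 also: endpoint acts as a background internal control marker rather than a target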
Procedure, shortened: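 Cell system: HepG2, transiently transfected multiple reporter units under cis promoters. Exposure: 24 h. Detection: RT-PCR, FAM labeling, HpaI digestion, capillary electrophoresis. Analysis: bidirectional, DMSO baseline.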

[3] = ATG_DR4_LXR_CIS: Attagene CIS-FACTORIAL HepG2 Assay for human Liver X Receptor (LXR), DR4 submotif (AID 2282929); details: HepG2 Attagene DR4 cis-reporter, mRNA transcription; actives raise or lower the signal
Procedure, shortened: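 Transiently transfected HepG2 liver cells; cis-regulated reporters; 24 h dosing. RT-PCR plus CE read-out of reporter mRNA. DMSO baseline, bidirectional curve fitting.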

[4] = target: Aryl hydrocarbon receptor (Homo sapiens) (UniProt P35869); experiment: ATG_Ahr_CIS: Attagene CIS-FACTORIAL HepG2 Assay for human Aryl Hydrocarbon Receptor (Ahr) (AID 2282930); details: HepG2 AhR cis-factorial reporter transcription; actives raise or lower the signal
Aryl hydrocarbon receptor (Homo sapiens), sequence (P35869 whole entry, looked up): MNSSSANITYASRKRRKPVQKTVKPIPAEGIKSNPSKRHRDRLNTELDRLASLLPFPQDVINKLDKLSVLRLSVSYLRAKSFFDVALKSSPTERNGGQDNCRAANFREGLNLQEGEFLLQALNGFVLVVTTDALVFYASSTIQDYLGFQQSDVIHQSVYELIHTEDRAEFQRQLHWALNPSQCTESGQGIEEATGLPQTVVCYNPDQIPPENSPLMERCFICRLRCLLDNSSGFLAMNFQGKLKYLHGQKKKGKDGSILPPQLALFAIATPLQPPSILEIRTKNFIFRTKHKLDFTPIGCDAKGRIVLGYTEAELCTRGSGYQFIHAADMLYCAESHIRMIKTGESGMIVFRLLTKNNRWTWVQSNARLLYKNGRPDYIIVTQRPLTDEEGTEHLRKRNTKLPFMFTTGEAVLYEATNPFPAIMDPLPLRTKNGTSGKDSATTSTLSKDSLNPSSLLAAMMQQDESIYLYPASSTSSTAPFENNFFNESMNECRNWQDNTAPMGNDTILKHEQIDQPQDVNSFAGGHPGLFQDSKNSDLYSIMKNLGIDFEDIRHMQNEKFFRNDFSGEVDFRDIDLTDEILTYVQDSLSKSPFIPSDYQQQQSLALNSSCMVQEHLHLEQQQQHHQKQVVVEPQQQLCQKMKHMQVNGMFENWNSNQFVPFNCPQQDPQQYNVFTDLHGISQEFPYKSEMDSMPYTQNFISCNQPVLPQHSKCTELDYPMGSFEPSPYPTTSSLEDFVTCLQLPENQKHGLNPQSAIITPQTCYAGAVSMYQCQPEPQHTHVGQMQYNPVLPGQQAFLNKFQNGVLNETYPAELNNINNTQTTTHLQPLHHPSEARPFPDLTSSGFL
Procedure, shortened: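 HepG2 cells transiently transfected with cis-element-driven multiplexed reporter units; endogenous AhR activity read as reporter mRNA 24 h after dosing, via RT-PCR, 6-FAM labelling, HpaI digestion and capillary electrophoresis. Bidirectional fit relative to DMSO.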

[5] = ATG_AP_1_CIS: Attagene CIS-FACTORIAL HepG2 Assay for human Activator Protein 1 (AP-1) (AID 2282931); details: HepG2 Attagene cis-factorial AP-1 reporter mRNA; actives raise or lower the signal
Procedure, shortened: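 We transfected HepG2 cells transiently with a set of cis-regulated reporter transcription units, dosed them for 24 h, and quantified reporter mRNA via RT-PCR and capillary electrophoresis, scoring gain or loss of signal relative to DMSO.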

[6] = ATG_AP_2_CIS: Attagene CIS-FACTORIAL HepG2 Assay for human Activator Protein 2 (AP-2) (AID 2282932); details: HepG2 AP-2 cis-reporter, Attagene transcription factor profiling; actives raise or lower the signal
Procedure, shortened: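 Multiplexed mRNA reporter assay in HepG2: cis-regulated units report endogenous factor activity after 24 h treatment. Fluorescence from capillary electrophoresis of RT-PCR products gives the signal, with DMSO as baseline.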

[7] = ATG_BRE_CIS: Attagene CIS-FACTORIAL HepG2 Assay for human Bone Morphogenetic Protein (BMP) Response Element (BRE) (AID 2282933); details: HepG2 BMP response element reporter, Attagene transcription factor profiling; actives raise or lower the signal
Procedure, shortened: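 Endogenous transcription factor activity read in transiently transfected HepG2 cells after 24 h chemical exposure. Bidirectional curve fitting against DMSO; readout is reporter transcript level by RT-PCR with capillary electrophoresis of labelled products.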

[8] = target: Retinoic acid receptor alpha (Homo sapiens) (UniProt P10276); experiment: ATG_DR5_RAR_CIS: Attagene CIS-FACTORIAL HepG2 Assay for human Retinoic Acid Receptor Alpha (RARE), DR5 submotif (AID 2282934); details: HepG2 Attagene cis-factorial RARE DR5 reporter, mRNA; actives raise or lower the signal
Retinoic acid receptor alpha (Homo sapiens), sequence (P10276 whole entry, looked up): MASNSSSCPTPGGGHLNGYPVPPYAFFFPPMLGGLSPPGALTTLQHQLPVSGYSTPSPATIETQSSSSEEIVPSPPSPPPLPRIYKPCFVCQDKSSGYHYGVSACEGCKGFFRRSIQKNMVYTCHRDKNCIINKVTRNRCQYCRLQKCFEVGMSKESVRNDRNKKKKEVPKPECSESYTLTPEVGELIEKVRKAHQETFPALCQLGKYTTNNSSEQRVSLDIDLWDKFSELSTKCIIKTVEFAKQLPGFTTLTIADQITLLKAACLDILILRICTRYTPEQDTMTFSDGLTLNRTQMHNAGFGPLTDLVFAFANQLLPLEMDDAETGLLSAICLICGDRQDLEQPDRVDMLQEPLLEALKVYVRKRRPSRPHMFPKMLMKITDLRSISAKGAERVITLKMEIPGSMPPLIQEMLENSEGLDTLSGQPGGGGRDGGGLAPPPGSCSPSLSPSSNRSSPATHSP
Procedure, shortened: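 HepG2 cells transiently transfected with multiplexed reporter units; DR5 cis-element drives reporter through endogenous transcription factors. After 24 h dosing, reporter mRNA quantified by RT-PCR, fluorescent labeling, HpaI digestion and capillary electrophoresis; bidirectional fitting versus DMSO.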

[9] = target: Transcription factor E2F1 (Homo sapiens) (UniProt Q01094); experiment: ATG_E2F_CIS: Attagene CIS-FACTORIAL HepG2 Assay for human E2F Transcription Factor 1 (AID 2282935); details: HepG2 Attagene cis-reporter, E2F reporter RNA transcripts; actives raise or lower the signal
Transcription factor E2F1 (Homo sapiens), sequence (Q01094 whole entry, looked up): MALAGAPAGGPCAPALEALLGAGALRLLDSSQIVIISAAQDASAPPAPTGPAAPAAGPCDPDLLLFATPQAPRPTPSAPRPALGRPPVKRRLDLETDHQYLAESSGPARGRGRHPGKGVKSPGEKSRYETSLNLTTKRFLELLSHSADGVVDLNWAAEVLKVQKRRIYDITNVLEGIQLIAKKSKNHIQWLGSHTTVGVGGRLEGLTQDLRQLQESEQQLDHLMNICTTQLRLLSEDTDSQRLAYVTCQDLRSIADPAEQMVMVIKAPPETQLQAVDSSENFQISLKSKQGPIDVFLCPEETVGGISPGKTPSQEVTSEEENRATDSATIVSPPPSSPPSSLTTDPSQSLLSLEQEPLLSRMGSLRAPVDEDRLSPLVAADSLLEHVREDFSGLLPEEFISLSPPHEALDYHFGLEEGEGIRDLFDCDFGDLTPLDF
Procedure, shortened: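 Measures reporter transcript levels via RT-PCR with capillary electrophoresis detection in HepG2 cells harboring cis-regulated reporter units; 24 h post-dose; bidirectional curve fitting with DMSO as baseline.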

[10] = ATG_E_Box_CIS: Attagene CIS-FACTORIAL HepG2 Assay for human Enhancer Box (E-box) (AID 2282936); details: HepG2 E-box cis-reporter transcription, actives raise or lower the signal
Procedure, shortened: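 First, HepG2 cells receive multiple cis-regulated reporter constructs by transient transfection. Next, chemicals are applied for 24 h. Finally, reporter mRNA is quantified via RT-PCR and capillary electrophoresis, with DMSO as baseline.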

[11] = ATG_M_61_CIS: Attagene CIS-FACTORIAL HepG2 Assay for M61 Transcription Factor (Internal Marker) (AID 2282937); details: HepG2 Attagene CIS-FACTORIAL M61 internal marker reporter; actives raise or lower the signal
Procedure, shortened: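 Multiplexed reporter mRNA assay, HepG2 human hepatoma cells, 24 h treatment. Signal: FAM-labelled, HpaI-digested RT-PCR fragments by CE. Fit: bidirectional, baseline DMSO.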

[12] = ATG_EGR_CIS: Attagene CIS-FACTORIAL HepG2 Assay for human Early Growth Response 1 (EGR1) (AID 2282938); details: HepG2 Attagene CIS-FACTORIAL EGR reporter mRNA; actives raise or lower the signal
Procedure, shortened: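 Multiplexed cis-reporter system in human hepatoma HepG2 cells, transiently transfected. Cells are dosed for 24 h; reporter transcripts are amplified, fluorescently tagged and sized by capillary electrophoresis, with DMSO as negative control.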

[13] = ATG_M_19_CIS: Attagene CIS-FACTORIAL HepG2 Assay for M19 Transcription Factor (Internal Marker) (AID 2282939); details: HepG2 Attagene CIS-FACTORIAL M19 internal marker reporter; actives raise or lower the signal
Procedure, shortened: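 Internal marker readout, fitted in both directions against DMSO, from HepG2 cells carrying transfected cis-element reporter constructs; RT-PCR and capillary electrophoresis of reporter mRNA after 24 h exposure.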

[14] = ATG_ERE_CIS: Attagene CIS-FACTORIAL HepG2 Assay for Estrogen Response Element (ERE) (AID 2282940); details: HepG2 ERE cis-reporter, Attagene RNA transcript; actives raise or lower the signal
Procedure, shortened: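 After 24 h compound treatment, RNA from transfected HepG2 cells was reverse-transcribed, reporter cDNA PCR-amplified, FAM-labelled, HpaI-cut and resolved by capillary electrophoresis. ERE-driven cis reporter transcripts reflect endogenous factors; gain or loss scored against DMSO.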

[15] = ATG_Ets_CIS: Attagene CIS-FACTORIAL HepG2 Assay for human Erythroblast Transformation Specific (ETS) (AID 2282941); details: HepG2 ETS cis-reporter transcription, actives raise or lower the signal
Procedure, shortened: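 After transient cis-reporter transfection, HepG2 cells receive test chemical for 24 h. Reporter mRNA levels, measured by RT-PCR and capillary electrophoresis fluorescence, are analysed bidirectionally relative to the DMSO baseline.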

[16] = ATG_FoxO_CIS: Attagene CIS-FACTORIAL HepG2 Assay for human Forkhead box O (FoxO) (AID 2282943); details: HepG2 Attagene cis-reporter, FoxO element, mRNA; actives raise or lower the signal
Procedure, shortened: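 HepG2 cells transiently transfected with cis-element-driven reporter units report endogenous FoxO activity. After 24 h chemical exposure, reporter mRNA quantified by RT-PCR, fluorescent labeling, HpaI digestion and capillary electrophoresis; bidirectional fit versus DMSO.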

[17] = ATG_GATA_CIS: Attagene CIS-FACTORIAL HepG2 Assay for human GATA Binding Protein (AID 2282944); details: HepG2 GATA cis-element reporter, Attagene multiplex mRNA; actives raise or lower the signal
Procedure, shortened: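 Reporter transcripts from a GATA cis-regulated unit, among multiplexed reporters in transfected HepG2 cells, were measured by RT-PCR with capillary electrophoresis after 24 h dosing. Induction or loss scored relative to DMSO.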

[18] = ATG_GLI_CIS: Attagene CIS-FACTORIAL HepG2 Assay for human Zinc Finger Protein GLI1 (AID 2282945); details: HepG2, Attagene cis-factorial reporter mRNA, GLI element; actives raise or lower the signal
Procedure, shortened: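 Transiently transfected HepG2 cells report endogenous transcription factor activity via cis-element-driven reporter units. After 24 h compound exposure, reporter mRNA was measured by RT-PCR with capillary electrophoresis; bidirectional fitting against DMSO baseline.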

[19] = target: Hepatocyte nuclear factor 3-beta (Homo sapiens) (UniProt Q9Y261); experiment: ATG_FoxA2_CIS: Attagene CIS-FACTORIAL HepG2 Assay for human Forkhead box A2 (FOXA2) (AID 2282942); details: HepG2 cis-reporter transcription factor activity, 24 h; actives raise or lower the signal
Hepatocyte nuclear factor 3-beta (Homo sapiens), sequence (Q9Y261 whole entry, looked up): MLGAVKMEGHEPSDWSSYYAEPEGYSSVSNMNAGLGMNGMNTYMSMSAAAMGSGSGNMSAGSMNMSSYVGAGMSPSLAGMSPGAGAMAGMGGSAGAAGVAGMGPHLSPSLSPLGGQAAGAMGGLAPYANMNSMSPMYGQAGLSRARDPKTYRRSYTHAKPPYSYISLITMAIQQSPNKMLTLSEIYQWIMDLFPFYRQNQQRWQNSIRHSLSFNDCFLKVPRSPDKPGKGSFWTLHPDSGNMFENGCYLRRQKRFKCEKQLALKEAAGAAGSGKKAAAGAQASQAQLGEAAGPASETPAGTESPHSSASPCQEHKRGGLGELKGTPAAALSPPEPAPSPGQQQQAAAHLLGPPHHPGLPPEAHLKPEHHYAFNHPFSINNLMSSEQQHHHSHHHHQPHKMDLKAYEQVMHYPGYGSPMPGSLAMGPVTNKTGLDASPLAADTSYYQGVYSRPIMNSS
Procedure, shortened: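 Multiplexed cis-element reporter assay in transiently transfected HepG2. Twenty-four hours post-dosing, RNA was reverse-transcribed, amplified, FAM-labelled, HpaI-digested and separated by CE. Activity gain or loss relative to DMSO.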

N#[N+]c1ccc2c(S(=O)(=O)[O-])cccc2c1O
outcome [1]: inactive
outcome [2]: inactive
outcome [3]: inactive
outcome [4]: inactive
outcome [5]: inactive
outcome [6]: inactive
outcome [7]: inactive
outcome [8]: inactive
outcome [9]: inactive
outcome [10]: inactive
outcome [11]: inactive
outcome [12]: inactive
outcome [13]: inactive
outcome [14]: inactive
outcome [15]: inactive
outcome [16]: inactive
outcome [17]: inactive
outcome [18]: inactive

OC1OCCOC1O (stereo not drawn)
outcome [1]: inactive
outcome [3]: inactive
outcome [4]: inactive
outcome [5]: inactive
outcome [6]: inactive
outcome [7]: inactive
outcome [8]: inactive
outcome [9]: inactive
outcome [10]: inactive
outcome [12]: inactive
outcome [13]: inactive
outcome [14]: inactive
outcome [15]: inactive
outcome [19]: inactive
outcome [16]: inactive
outcome [18]: inactive

CC(=O)Nc1ccc2c(c1)Cc1cc(NC(C)=O)ccc1-2
outcome [1]: inactive
outcome [2]: inactive
outcome [3]: inactive
outcome [4]: inactive
outcome [5]: inactive
outcome [6]: inactive
outcome [7]: inactive
outcome [8]: inactive
outcome [9]: inactive
outcome [10]: inactive
outcome [11]: inactive
outcome [12]: inactive
outcome [13]: inactive
outcome [14]: inactive
outcome [15]: inactive
outcome [16]: inactive
outcome [17]: inactive
outcome [18]: inactive

C=CCOc1c(Br)cc(Br)cc1Br
outcome [1]: inactive
AC50 [2]: 35.1 µM (active)
outcome [3]: inactive
outcome [5]: inactive
outcome [6]: inactive
outcome [7]: inactive
outcome [8]: inactive
outcome [9]: inactive
outcome [10]: inactive
outcome [12]: inactive
outcome [13]: inactive
AC50 [14]: 27.7 µM (active)
outcome [15]: inactive
outcome [19]: inactive
outcome [16]: inactive
outcome [17]: inactive
outcome [18]: inactive

CCC(C)(C)C1CCCCC1OC(C)=O (stereo not drawn)
outcome [1]: inactive
AC50 [2]: 155 µM (active)
outcome [3]: inactive
outcome [4]: inactive
AC50 [5]: 158 µM (active)
outcome [6]: inactive
outcome [7]: inactive
outcome [8]: inactive
outcome [9]: inactive
outcome [10]: inactive
outcome [11]: inactive
outcome [12]: inactive
outcome [13]: inactive
outcome [14]: inactive
outcome [15]: inactive
outcome [19]: inactive
outcome [16]: inactive
outcome [18]: inactive

CC(C)(C)c1ccc(OC(=O)c2ccccc2O)cc1
outcome [1]: inactive
AC50 [2]: 34.7 µM (active)
outcome [3]: inactive
outcome [4]: inactive
outcome [5]: inactive
outcome [6]: inactive
outcome [7]: inactive
outcome [8]: inactive
outcome [9]: inactive
outcome [10]: inactive
outcome [12]: inactive
outcome [13]: inactive
AC50 [14]: 7.32 µM (active)
outcome [15]: inactive
outcome [19]: inactive
outcome [16]: inactive
outcome [17]: inactive
outcome [18]: inactive

O=C(Nc1cccc(C(F)(F)F)c1)c1cc(Br)cc(Br)c1O
outcome [1]: inactive
AC50 [2]: 160 µM (active)
AC50 [3]: 38.3 µM (active)
outcome [5]: inactive
AC50 [6]: 5.76 µM (active)
AC50 [7]: 1.08 µM (active)
outcome [8]: inactive
outcome [9]: inactive
AC50 [10]: 77.6 µM (active)
outcome [11]: inactive
AC50 [12]: 25.5 µM (active)
outcome [13]: inactive
outcome [14]: inactive
outcome [15]: inactive
outcome [19]: inactive
outcome [16]: inactive
outcome [17]: inactive
AC50 [18]: 83 µM (active)

COC(=O)/C=C\C(=O)O
outcome [1]: inactive
outcome [2]: inactive
outcome [3]: inactive
outcome [4]: inactive
outcome [5]: inactive
outcome [6]: inactive
outcome [7]: inactive
outcome [8]: inactive
outcome [9]: inactive
outcome [10]: inactive
outcome [11]: inactive
outcome [12]: inactive
outcome [13]: inactive
outcome [14]: inactive
outcome [15]: inactive
outcome [19]: inactive
outcome [16]: inactive
outcome [17]: inactive
outcome [18]: inactive

CCCCC(CC)COC(=O)c1ccccc1 (stereo not drawn)
outcome [1]: inactive
outcome [3]: inactive
outcome [4]: inactive
outcome [5]: inactive
outcome [7]: inactive
outcome [8]: inactive
outcome [9]: inactive
outcome [10]: inactive
outcome [11]: inactive
outcome [12]: inactive
outcome [13]: inactive
AC50 [14]: 37.3 µM (active)
outcome [15]: inactive
outcome [19]: inactive
outcome [16]: inactive
outcome [17]: inactive
outcome [18]: inactive

ON(Cc1ccccc1)Cc1ccccc1
outcome [1]: inactive
outcome [2]: inactive
outcome [3]: inactive
outcome [4]: inactive
outcome [5]: inactive
outcome [6]: inactive
outcome [7]: inactive
outcome [8]: inactive
outcome [9]: inactive
outcome [10]: inactive
outcome [11]: inactive
outcome [12]: inactive
outcome [13]: inactive
outcome [14]: inactive
outcome [15]: inactive
outcome [19]: inactive
outcome [16]: inactive
outcome [17]: inactive
outcome [18]: inactive
